Article PMC12820563, “FoxP3 forms a head-to-head dimer in vivo and stabilizes its multimerization on adjacent microsatellites”
In all, about 16,000 sequences were measured (“rpm ratio (pull-down/input)”: median about 0.5, highest 2% from about 5.5 on). This excerpt belongs to a sample that is enriched for the highest values.

molecular target: T1, MBP-FoxP3dN (Mus musculus, UniProt Q99JB6 188-423); assay: PD-seq (MBP pull-down with sequencing); 20 mM Tris-HCl pH 7.5, 100 mM NaCl, 1.5 mM MgCl2, 0.4 uM protein, 0.1 uM dsDNA library, 30 min, room temperature, amylose pull-down; high values mean tight binding; settings: protein: recombinant; tags: His6-MBP; chain copies: 2; dsDNA, one strand shown
T1 sequence: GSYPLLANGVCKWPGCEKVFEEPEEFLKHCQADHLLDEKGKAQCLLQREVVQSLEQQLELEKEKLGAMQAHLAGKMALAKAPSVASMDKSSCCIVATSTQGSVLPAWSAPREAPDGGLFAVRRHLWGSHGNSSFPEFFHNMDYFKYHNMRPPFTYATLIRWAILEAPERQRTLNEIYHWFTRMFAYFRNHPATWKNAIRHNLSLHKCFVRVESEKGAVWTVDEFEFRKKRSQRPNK
Procedure, shortened: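 Binding is the reads-per-million enrichment of pull-down relative to input, pooled across replicates. For this, 0.4 µM His6-MBP-tagged mouse FoxP3 or FoxP1 fragment lacking the N-terminus, made in E. coli, was incubated with 0.1 µM Klenow-filled double-stranded degenerate DNA library for 30 min at room temperature in Tris pH 7.5 buffer with NaCl and MgCl2. Complexes bound to amylose resin were washed three times before proteinase K released the DNA for PCR barcoding and Illumina sequencing.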

For “GATGATTGTTCTCCCAGCTGATGAATTTAAGGTGTCGAGTAAACAAATTTTCCTAATCTTTCTGTTCAAGCGCCATCTAC”, which binding signal is on record?
The binding signal was 0.772 RPM ratio (pull-down/input).

Which binding signal does the source give for “GATGATTGTTCTCCCAGCTGATGAATTCGGCATTTCGAGTAAACAAATTTTCCTAATCTTTCTGTTCAAGCGCCATCTAC” here?
The binding signal was 5.91 RPM ratio (pull-down/input).

Which binding signal does the source give for “GATGATTGTTCTCCCAGCTGATGAATTTAGTTGCTCGAGTAAACAAATTTTCCTAATCTTTCTGTTCAAGCGCCATCTAC” here?
The binding signal was 2.92 RPM ratio (pull-down/input).

How did the binding signal turn out when “GATGATTGTTCTCCCAGCTGATGAATTAGAATAGTCGAGTAAACAAATTTTCCTAATCTTTCTGTTCAAGCGCCATCTAC” was run?
Its binding signal is 0.342 RPM ratio (pull-down/input).

With “GATGATTGTTCTCCCAGCTGATGAATTGCGCCTTTCGAGTAAACAAATTTTCCTAATCTTTCTGTTCAAGCGCCATCTAC” as the sequence, how does the binding signal read?
Its binding signal is 6.82 RPM ratio (pull-down/input).

Which binding signal does the source give for “GATGATTGTTCTCCCAGCTGATGAATTTGAATTTTCGAGTAAACAAATTTTCCTAATCTTTCTGTTCAAGCGCCATCTAC” here?
Its binding signal is 0.538 RPM ratio (pull-down/input).

For “GATGATTGTTCTCCCAGCTGATGAATTACAACCGTCGAGTAAACAAATTTTCCTAATCTTTCTGTTCAAGCGCCATCTAC”, which binding signal is on record?
Its binding signal is 0.497 RPM ratio (pull-down/input).

For “GATGATTGTTCTCCCAGCTGATGAATTAGTTTTTTCGAGTAAACAAATTTTCCTAATCTTTCTGTTCAAGCGCCATCTAC”, which binding signal is on record?
Its binding signal is 3.9 RPM ratio (pull-down/input).

“GATGATTGTTCTCCCAGCTGATGAATTTAGCCCATCGAGTAAACAAATTTTCCTAATCTTTCTGTTCAAGCGCCATCTAC” was tested. Which binding signal did it give?
The binding signal was 1.28 RPM ratio (pull-down/input).

“GATGATTGTTCTCCCAGCTGATGAATTATTGCATTCGAGTAAACAAATTTTCCTAATCTTTCTGTTCAAGCGCCATCTAC” was tested. Which binding signal did it give?
Its binding signal is 7.31 RPM ratio (pull-down/input).

How did the binding signal turn out when “GATGATTGTTCTCCCAGCTGATGAATTTGTTTTTTCGAGTAAACAAATTTTCCTAATCTTTCTGTTCAAGCGCCATCTAC” was run?
Its binding signal is 6.93 RPM ratio (pull-down/input).

How did the binding signal turn out when “GATGATTGTTCTCCCAGCTGATGAATTTTGCTTATCGAGTAAACAAATTTTCCTAATCTTTCTGTTCAAGCGCCATCTAC” was run?
Its binding signal is 6.46 RPM ratio (pull-down/input).

Which binding signal does the source give for “GATGATTGTTCTCCCAGCTGATGAATTATTTATGTCGAGTAAACAAATTTTCCTAATCTTTCTGTTCAAGCGCCATCTAC” here?
Its binding signal is 2.12 RPM ratio (pull-down/input).

For “GATGATTGTTCTCCCAGCTGATGAATTCTGTTTTTCGAGTAAACAAATTTTCCTAATCTTTCTGTTCAAGCGCCATCTAC”, which binding signal is on record?
The binding signal was 5.51 RPM ratio (pull-down/input).

For “GATGATTGTTCTCCCAGCTGATGAATTTATTCTATCGAGTAAACAAATTTTCCTAATCTTTCTGTTCAAGCGCCATCTAC”, which binding signal is on record?
The binding signal was 0.549 RPM ratio (pull-down/input).

“GATGATTGTTCTCCCAGCTGATGAATTCTGTGCCTCGAGTAAACAAATTTTCCTAATCTTTCTGTTCAAGCGCCATCTAC” was tested. Which binding signal did it give?
Its binding signal is 1.19 RPM ratio (pull-down/input).

Which binding signal does the source give for “GATGATTGTTCTCCCAGCTGATGAATTTAGAGACTCGAGTAAACAAATTTTCCTAATCTTTCTGTTCAAGCGCCATCTAC” here?
Its binding signal is 0.585 RPM ratio (pull-down/input).

How did the binding signal turn out when “GATGATTGTTCTCCCAGCTGATGAATTTGCCTTGTCGAGTAAACAAATTTTCCTAATCTTTCTGTTCAAGCGCCATCTAC” was run?
Its binding signal is 1.15 RPM ratio (pull-down/input).

For “GATGATTGTTCTCCCAGCTGATGAATTATTAGGTTCGAGTAAACAAATTTTCCTAATCTTTCTGTTCAAGCGCCATCTAC”, which binding signal is on record?
The binding signal was 0.47 RPM ratio (pull-down/input).

For “GATGATTGTTCTCCCAGCTGATGAATTCAATAGGTCGAGTAAACAAATTTTCCTAATCTTTCTGTTCAAGCGCCATCTAC”, which binding signal is on record?
The binding signal was 0.536 RPM ratio (pull-down/input).

Which binding signal does the source give for “GATGATTGTTCTCCCAGCTGATGAATTACTGGGGTCGAGTAAACAAATTTTCCTAATCTTTCTGTTCAAGCGCCATCTAC” here?
The binding signal was 0.231 RPM ratio (pull-down/input).

For “GATGATTGTTCTCCCAGCTGATGAATTCTATAGCTCGAGTAAACAAATTTTCCTAATCTTTCTGTTCAAGCGCCATCTAC”, which binding signal is on record?
Its binding signal is 0.43 RPM ratio (pull-down/input).

With “GATGATTGTTCTCCCAGCTGATGAATTGTACTTTTCGAGTAAACAAATTTTCCTAATCTTTCTGTTCAAGCGCCATCTAC” as the sequence, how does the binding signal read?
The binding signal was 0.551 RPM ratio (pull-down/input).

Which binding signal does the source give for “GATGATTGTTCTCCCAGCTGATGAATTGTCCTTTTCGAGTAAACAAATTTTCCTAATCTTTCTGTTCAAGCGCCATCTAC” here?
The binding signal was 0.39 RPM ratio (pull-down/input).

Which binding signal does the source give for “GATGATTGTTCTCCCAGCTGATGAATTATGTTAGTCGAGTAAACAAATTTTCCTAATCTTTCTGTTCAAGCGCCATCTAC” here?
The binding signal was 5.81 RPM ratio (pull-down/input).

For “GATGATTGTTCTCCCAGCTGATGAATTATCATCGTCGAGTAAACAAATTTTCCTAATCTTTCTGTTCAAGCGCCATCTAC”, which binding signal is on record?
Its binding signal is 0.418 RPM ratio (pull-down/input).

How did the binding signal turn out when “GATGATTGTTCTCCCAGCTGATGAATTTTGTGTCTCGAGTAAACAAATTTTCCTAATCTTTCTGTTCAAGCGCCATCTAC” was run?
Its binding signal is 4.27 RPM ratio (pull-down/input).

For “GATGATTGTTCTCCCAGCTGATGAATTGTCCCTGTCGAGTAAACAAATTTTCCTAATCTTTCTGTTCAAGCGCCATCTAC”, which binding signal is on record?
Its binding signal is 0.319 RPM ratio (pull-down/input).

Which binding signal does the source give for “GATGATTGTTCTCCCAGCTGATGAATTCTTGGGATCGAGTAAACAAATTTTCCTAATCTTTCTGTTCAAGCGCCATCTAC” here?
The binding signal was 0.227 RPM ratio (pull-down/input).

For “GATGATTGTTCTCCCAGCTGATGAATTGTAAAGATCGAGTAAACAAATTTTCCTAATCTTTCTGTTCAAGCGCCATCTAC”, which binding signal is on record?
Its binding signal is 0.29 RPM ratio (pull-down/input).

How did the binding signal turn out when “GATGATTGTTCTCCCAGCTGATGAATTGATCGACTCGAGTAAACAAATTTTCCTAATCTTTCTGTTCAAGCGCCATCTAC” was run?
Its binding signal is 0.33 RPM ratio (pull-down/input).

“GATGATTGTTCTCCCAGCTGATGAATTGATTATGTCGAGTAAACAAATTTTCCTAATCTTTCTGTTCAAGCGCCATCTAC” was tested. Which binding signal did it give?
The binding signal was 1.86 RPM ratio (pull-down/input).

How did the binding signal turn out when “GATGATTGTTCTCCCAGCTGATGAATTTTTGCGTTCGAGTAAACAAATTTTCCTAATCTTTCTGTTCAAGCGCCATCTAC” was run?
Its binding signal is 2.04 RPM ratio (pull-down/input).

Which binding signal does the source give for “GATGATTGTTCTCCCAGCTGATGAATTATGCTGTTCGAGTAAACAAATTTTCCTAATCTTTCTGTTCAAGCGCCATCTAC” here?
Its binding signal is 3.42 RPM ratio (pull-down/input).

“GATGATTGTTCTCCCAGCTGATGAATTTGCTGACTCGAGTAAACAAATTTTCCTAATCTTTCTGTTCAAGCGCCATCTAC” was tested. Which binding signal did it give?
Its binding signal is 5.1 RPM ratio (pull-down/input).

For “GATGATTGTTCTCCCAGCTGATGAATTAGGCATCTCGAGTAAACAAATTTTCCTAATCTTTCTGTTCAAGCGCCATCTAC”, which binding signal is on record?
Its binding signal is 6.82 RPM ratio (pull-down/input).

Which binding signal does the source give for “GATGATTGTTCTCCCAGCTGATGAATTTTGCCCTTCGAGTAAACAAATTTTCCTAATCTTTCTGTTCAAGCGCCATCTAC” here?
The binding signal was 1.57 RPM ratio (pull-down/input).

How did the binding signal turn out when “GATGATTGTTCTCCCAGCTGATGAATTTCTCGCATCGAGTAAACAAATTTTCCTAATCTTTCTGTTCAAGCGCCATCTAC” was run?
Its binding signal is 0.861 RPM ratio (pull-down/input).

Which binding signal does the source give for “GATGATTGTTCTCCCAGCTGATGAATTCGAGCCATCGAGTAAACAAATTTTCCTAATCTTTCTGTTCAAGCGCCATCTAC” here?
The binding signal was 1.13 RPM ratio (pull-down/input).

“GATGATTGTTCTCCCAGCTGATGAATTGCATGTGTCGAGTAAACAAATTTTCCTAATCTTTCTGTTCAAGCGCCATCTAC” was tested. Which binding signal did it give?
The binding signal was 2.29 RPM ratio (pull-down/input).
